Compounds with a hit are over-represented: about 10% of the library has one in this group of screens.
3T3 cytotox = Cytotoxic Profiling in NIH 3T3 Cell Line of Diverse Libraries Using Quantitative High-Throughput Screening. actives 4.3% (n = 94,000). NIH 3T3 viability, CellTiter-Glo ATP luminescence, 48-72 h. Potency, µM (titrated, usually from 96.7 µM), most hits filed as inhibitors; further: nearly all actives have a fitted effect of over 55% in size
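Mouse fibroblast NIH 3T3 cells, 400 per well, received compound via pintool and were incubated for 48 or 72 hr prior to CellTiter-Glo ATP luminescence measurement.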
HEK293 tox = Cytotoxic Profiling in HEK 293 Cell Line of Diverse Libraries Using Quantitative High-Throughput Screening. Potency, µM (top dose mostly 115 µM), hits mostly inhibitors. actives 6.6% (n = 94,000). HEK 293 viability, ATP luminescence (CellTiter-Glo), 48-72 h; further: nearly all actives have a fitted effect of over 60% in size
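Cells seeded first (HEK 293, 250 cells/well), then compound added by pintool. Incubation ran 48 or 72 hr at 37 degree Celsius. CellTiter-Glo was added and luminescence imaged after 10 min at room temperature.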
GPT2 inhibitor = Primary qHTS assay for inhibitors of Glutamate pyruvate transaminase 2 (GPT2); actives 0.25% (n = 100,000); Potency, µM (highest dose often 57.7 µM), actives largely listed as inhibitors; Recombinant GPT2, coupled pyruvate oxidase/HRP Amplex Red fluorescence; Alanine aminotransferase 2 (Homo sapiens), Q8TD30; further: nearly all actives have a fitted effect of over 60% in size
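GPT2 10ng/uL, a-KG 250uM, L-Ala 2mM, HEPES pH7.5 + 0.0001% Tween; 30 min RT. Then Amplex mix (PO/HRP/ThPP), 30 min RT dark, fluorescence. AOA 50uM used as positive control.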
hNpr1 antagonist = Natriuretic polypeptide receptor (hNpr1) antagonism - Primary qHTS | Atrial natriuretic peptide receptor 1 (Homo sapiens), P16066 | HEK293 hNpr1 GloSensor cGMP, ANP-stimulated luminescence | Potency, µM (titrated, usually from 46.3 µM), most hits filed as inhibitors | actives 1.6% (n = 76,000); calls by dose curve; further: nearly all actives have a fitted effect of over 60% in size
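HEK293 cells stably expressing human Npr1 and cGMP GloSensor pGS-40F, loaded 2 h with 2% GloSensor reagent, given compound 30 min at room temperature. Luminescence read before and 20 min after 0.1 nM hNppA.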
Luciferase inh = Firefly luciferase inhibition profiling of diverse chemical library using quantitative high-throughput screening; Luciferin 4-monooxygenase (Photinus pyralis), P08659; AID 1347043, 2019; purified P. pyralis luciferase, luminescence, biochemical; Potency, µM (series often up to 115 µM), hits mostly inhibitors; actives 2.5% (n = 76,000); further: nearly all actives have a fitted effect of over 65% in size
Target sequence (P08659 whole entry, looked up): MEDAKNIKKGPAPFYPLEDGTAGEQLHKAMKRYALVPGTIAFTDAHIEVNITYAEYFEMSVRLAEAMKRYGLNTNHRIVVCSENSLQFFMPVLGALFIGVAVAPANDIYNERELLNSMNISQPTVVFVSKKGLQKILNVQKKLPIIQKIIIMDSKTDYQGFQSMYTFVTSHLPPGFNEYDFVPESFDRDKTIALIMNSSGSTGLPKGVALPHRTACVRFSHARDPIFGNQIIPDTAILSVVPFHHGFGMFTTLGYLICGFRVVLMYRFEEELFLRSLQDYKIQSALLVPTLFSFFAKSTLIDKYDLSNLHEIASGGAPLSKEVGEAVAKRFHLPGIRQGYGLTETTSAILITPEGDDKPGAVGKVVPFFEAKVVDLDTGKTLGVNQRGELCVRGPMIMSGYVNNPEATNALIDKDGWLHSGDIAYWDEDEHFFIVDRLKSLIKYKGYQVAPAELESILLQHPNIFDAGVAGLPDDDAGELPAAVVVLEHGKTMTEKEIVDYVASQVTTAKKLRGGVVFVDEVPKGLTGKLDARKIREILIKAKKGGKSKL
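Luminescence read by CCD imaging after purified firefly luciferase (10nM final) was added to substrate buffer holding 10uM D-luciferin and 10uM ATP, pH 7.5, pre-dosed with compound.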
Numbers stand for hits; i = inactive; ? = inconclusive; nt = not tested or not shown; [ ] = dose if it differs, or a comment. Unless noted, the call rests on the fitted dose curve; in most records, active means well fitted curve in the direction sought with a large enough effect; inconclusive means small, poorly fitted or top-dose-only effect, or another doubt; inactive means no such curve, though single readings can be large; an effect the other way counts as inactive or inconclusive.

SMILES	3T3 cytotox	HEK293 tox	GPT2 inhibitor	hNpr1 antagonist	Luciferase inh
CC1=C[C@@H](CNC(=O)CC(C)(C)CC(=O)O)[C@H](C(C)C)C[C@H]1Cc1nc2ccccc2n1C	?	i	i	i	i
O=C(Nc1cccc(-n2cccn2)c1)C1CCCN(Cc2cccc(F)c2F)C1 (stereo not given)	?	32µM	?	i	i
O=C1CCCCC(C(=O)N2CCc3ccccc3C2)N1 (stereo not given)	i	?	i	i	i
CC1=C[C@@H](CN)[C@H](C(C)C)C[C@H]1Cc1nc2ccc(F)cc2[nH]1	100µM	79µM	i	i	i
COc1ccc(OC)c(CN2CCc3ncc(C(=O)Nc4ccccc4)n3CC2)c1	?	112µM	i	i	i
CSc1ncc(CN2CCOC(Cc3cccc(C(F)(F)F)c3)C2)cn1 (stereo not given)	28.2µM	22.4µM	i	i	i
COc1ccc(CN2Cc3[nH]cnc3C[C@H]2C(=O)N2CCC(Cc3ccccc3)CC2)cc1	18µM	79µM	i	i	i
COc1ccc(CN2C(=O)CO[C@H]3CN(Cc4ccccc4)C[C@H]32)cc1	i	?	i	?	i
O=C(Nc1ccccc1)Nc1cccc(-c2nnc3n2CCCC3)c1	i	i	i	i	i
COc1ccc(F)cc1-c1cccc(C(=O)NCCNC(=O)c2ccccc2F)c1	?	40µM	i	nt	nt
COc1ncccc1-c1cc(C(=O)N2CCCC(OC)C2)c2c(c1)ncn2C (stereo not given)	89µM	i	i	i	i
CC1(COc2ccccc2)COc2ccc(C(=O)NCCOc3ccccc3)cc2N1 (stereo not given)	?	79µM	i	?	i
COc1ccc(-c2noc(CCCC(=O)N3CCCn4nc(-c5ccc(F)cc5)cc4C3)n2)cc1OC	?	32µM	i	nt	nt
CC(=O)Nc1cccc(-c2n[nH]c3c2CC(=O)N(CC2CC2)C3)c1	?	?	i	i	i
Cc1c(Cl)cccc1NC(=O)Nc1cccc(-c2nnc3n2CCCC3)c1	i	i	i	i	i
COC(=O)[C@@H]1Cc2c([nH]c3ccccc23)[C@H]2C[C@@H](NCCN3CCOCC3)C[C@@H](c3ccc(C(F)(F)F)cc3)N21	14.1µM	7.94µM	i	?	i
O=C(c1cc(F)ccc1Br)N1CCN(c2ccnc3ccnn23)CC1	i	?	i	nt	nt
COCC(=O)Nc1ccc(-c2noc([C@@H]3CCCN3CC(C)(C)C)n2)cn1	?	100µM	i	i	i
CN(C)c1ccc(CN2CCC3(C2)C(=O)N(C)c2ccccc23)cc1 (stereo not given)	?	79.4µM	i	i	i
Cc1cccc(-c2noc([C@@H]3C[C@@H](O)CN3Cc3ccccn3)n2)c1	i	?	i	i	50µM
CCOc1ccccc1CNC(=O)c1cc2n(n1)CC(c1ccc3c(c1)OCO3)OC2 (stereo not given)	?	?	i	i	i
COCCN1C(=O)[C@@H]2C[C@@H](CN2Cc2ccc(C(F)(F)F)cc2)Oc2ccccc21	?	79.4µM	?	i	i
COC1CCN(C(=O)c2coc(COc3ccc(F)cc3Cl)n2)CC1	?	i	i	i	i
O=C(Cc1ccc(Cl)cc1)NC1CCN(c2nccc(Nc3ccccc3Cl)n2)CC1	?	?	i	nt	nt
CC1=C[C@@H](CN)[C@H](C(C)C)C[C@H]1Cc1nc2ccc(C)cc2[nH]1	40µM	45µM	i	i	i
SMILES	3T3 cytotox	HEK293 tox	GPT2 inhibitor	hNpr1 antagonist	Luciferase inh
COc1ccc(Nc2cnc3ccc(-c4ccc(OC)nc4)nn23)cn1	?	?	?	i	i
CC(c1cccs1)N(C)C(=O)Nc1ccc(Cl)cc1 (stereo not given)	79µM	?	i	i	45µM
CCN1C(=O)CCN(Cc2cn(C)c3ccc(OC)cc23)CC12CCOCC2	32µM	?	i	i	i
CC1(CCCCc2ccccc2)COc2ccc(C(=O)NCCN3CCOCC3)cc2N1 (stereo not given)	79µM	89µM	i	i	i
Cc1ccc(-c2nnc3ccc(NCc4cccs4)nn23)nc1	?	100µM	i	i	i
CCOc1cccc(CNC(=O)[C@H]2CCC[C@H]2NC(=O)c2cnc(C)cn2)c1	i	i	i	i	i
CCn1c2c(c(=O)n1Cc1ccccc1)CCN(C(=O)COc1ccccc1)C2	50µM	i	i	i	i
CCCCCC(=O)Nc1nc2c(s1)C[C@@H]1[C@](C)(CO)[C@H](O)CC[C@@]1(C)[C@@H]2CC(=O)NC1CCCC1	?	i	i	i	i
COc1ccccc1CNC(=O)C1CCCN(c2nccc(Nc3ccccc3OC)n2)C1 (stereo not given)	35.5µM	?	i	nt	nt
Cc1ccccc1C(=O)N(C)C1CCCc2ccccc21 (stereo not given)	?	89µM	i	i	i
CC1=C[C@@H](CNCc2cccnc2)[C@H](C(C)C)C[C@H]1Cc1nnc(-c2ccc(N(C)C)cc2)o1	?	18µM	i	?	i
CC(C(=O)N1CCCN(c2cc(-c3ccccc3)[nH]n2)CC1)c1ccccc1 (stereo not given)	?	?	?	i	i
COc1ccc(CN2CCCC(c3cc(=O)[nH]c(C)n3)C2)c(OC)c1C (stereo not given)	?	44.7µM	i	i	i
CN1CCCCCC(O)c2cc(C(=O)NCCCc3ccccc3)ccc21 (stereo not given)	?	?	i	i	i
Cc1ccc(C(=O)N2CCCCC2c2nc(-c3ccccc3)n[nH]2)cn1 (stereo not given)	i	?	i	nt	nt
COc1cccc(-c2cccc(C(=O)N3CCCC3C(=O)NC3CCCC3)c2)c1 (stereo not given)	i	i	i	nt	nt
CN(C)CCNC(=O)C[C@@H]1CCNC[C@@H]1Cc1cc(-c2ccc(C(C)(C)C)cc2)on1	39.8µM	31.6µM	i	i	i
Cc1ccc(Nc2ccnc(N3CCC(N[S+](=O)([O-])c4cccs4)CC3)n2)cc1	35µM	22µM	i	nt	nt
CC(=O)N1CCN(C(=O)C2(C)CCc3cnc(Nc4ccccc4)nc32)CC1 (stereo not given)	?	i	i	i	i
CC(=O)c1cccc(NC(=O)O[C@@H]2CO[C@H]3[C@@H]2OC[C@@H]3Nc2nccc(-c3cccc(F)c3)n2)c1	?	35.5µM	i	?	?
O=c1cc(-c2ccncc2)oc2c(-c3ccccc3O)nccc12	i	?	i	i	i
CCN(C(=O)CCC(=O)N1CCc2nc3cc(-c4ccc(OC)cc4)[nH]n3c(=O)c2C1)c1ccccc1	?	?	i	i	16µM
O=C(c1ccc2nnc(-c3ccc(Cl)cc3Cl)n2c1)N1CCOCC1	i	i	i	nt	nt

Screening results as filed in PubChem BioAssay.
